For 6 targets, NP40-soluble protein abundance results are on record in the supplement of paper PMC6411743.

± gives the standard deviation of the averaged measurements. Of roughly 5,400 targets only a part is listed; those with the largest changes were picked by preference.

Compound in the assay: Nc1nc2c(ncn2[C@@H]2O[C@H](COP(=O)(O)OP(=O)(O)OP(=O)(O)O)[C@@H](O)[C@H]2O)c(=O)[nH]1 [guanosine triphosphate]
Description: NP40-soluble protein abundance relative to vehicle (solubility fold change) (ratio); higher = more soluble protein in presence of GTP. In outline:
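Each value is a fold change relative to the detergent-processed vehicle, calculated per replicate from vsn-normalised intensities. Jurkat crude lysate received eight concentrations (0.1 to 10 mM) for 10 min at room temperature and 3 min at 37 °C, then was solubilised in 0.8% NP40 with benzonase (60 min, 4 °C). The ultracentrifuged supernatant was TMT-labelled and run by LC-MS/MS in three independent experiments.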

Chain of UniProt O43708 (O43708 whole entry, one chain of several): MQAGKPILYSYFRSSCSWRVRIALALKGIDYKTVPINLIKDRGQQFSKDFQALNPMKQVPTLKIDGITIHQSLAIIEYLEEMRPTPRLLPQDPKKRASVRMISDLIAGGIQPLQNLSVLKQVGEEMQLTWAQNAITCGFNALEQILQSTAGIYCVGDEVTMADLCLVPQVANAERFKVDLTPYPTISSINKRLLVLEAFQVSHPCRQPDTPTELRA
Chain of UniProt O94880 (O94880 whole entry, one chain of several): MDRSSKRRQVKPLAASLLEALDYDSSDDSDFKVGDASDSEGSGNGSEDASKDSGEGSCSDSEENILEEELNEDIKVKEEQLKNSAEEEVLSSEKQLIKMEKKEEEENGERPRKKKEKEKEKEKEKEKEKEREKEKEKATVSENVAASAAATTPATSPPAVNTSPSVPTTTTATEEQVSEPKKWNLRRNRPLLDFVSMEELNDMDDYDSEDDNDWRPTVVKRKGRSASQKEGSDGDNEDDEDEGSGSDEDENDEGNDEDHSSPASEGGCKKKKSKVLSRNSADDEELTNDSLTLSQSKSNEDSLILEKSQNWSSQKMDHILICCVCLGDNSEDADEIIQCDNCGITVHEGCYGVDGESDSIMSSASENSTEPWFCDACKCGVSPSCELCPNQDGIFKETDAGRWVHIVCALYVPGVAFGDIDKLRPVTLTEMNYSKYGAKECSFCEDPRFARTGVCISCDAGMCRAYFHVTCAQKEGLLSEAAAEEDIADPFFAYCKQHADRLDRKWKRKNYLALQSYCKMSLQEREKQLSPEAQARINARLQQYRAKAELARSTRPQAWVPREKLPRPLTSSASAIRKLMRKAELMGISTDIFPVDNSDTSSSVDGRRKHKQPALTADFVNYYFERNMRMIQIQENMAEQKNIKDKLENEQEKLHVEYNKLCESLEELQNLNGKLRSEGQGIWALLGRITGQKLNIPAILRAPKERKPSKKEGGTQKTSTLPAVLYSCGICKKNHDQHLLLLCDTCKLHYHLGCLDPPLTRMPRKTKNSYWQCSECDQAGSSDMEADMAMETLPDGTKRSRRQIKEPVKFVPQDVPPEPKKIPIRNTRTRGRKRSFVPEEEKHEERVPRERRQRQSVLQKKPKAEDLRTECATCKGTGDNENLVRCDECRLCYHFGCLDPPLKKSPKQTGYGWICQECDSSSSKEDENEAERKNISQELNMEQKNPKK
Chain of UniProt Q9H0W9 (Q9H0W9 whole entry, one chain of several): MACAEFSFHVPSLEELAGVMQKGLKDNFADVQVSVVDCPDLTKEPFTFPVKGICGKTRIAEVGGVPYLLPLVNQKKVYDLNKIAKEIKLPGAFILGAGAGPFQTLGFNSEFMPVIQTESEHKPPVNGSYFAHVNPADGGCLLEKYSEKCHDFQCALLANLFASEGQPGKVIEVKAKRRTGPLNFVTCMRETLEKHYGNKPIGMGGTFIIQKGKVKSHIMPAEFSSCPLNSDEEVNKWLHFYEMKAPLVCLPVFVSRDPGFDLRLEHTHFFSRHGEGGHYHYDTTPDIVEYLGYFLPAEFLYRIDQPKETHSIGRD
Chain of UniProt Q9BQ39 (Q9BQ39 whole entry, one chain of several): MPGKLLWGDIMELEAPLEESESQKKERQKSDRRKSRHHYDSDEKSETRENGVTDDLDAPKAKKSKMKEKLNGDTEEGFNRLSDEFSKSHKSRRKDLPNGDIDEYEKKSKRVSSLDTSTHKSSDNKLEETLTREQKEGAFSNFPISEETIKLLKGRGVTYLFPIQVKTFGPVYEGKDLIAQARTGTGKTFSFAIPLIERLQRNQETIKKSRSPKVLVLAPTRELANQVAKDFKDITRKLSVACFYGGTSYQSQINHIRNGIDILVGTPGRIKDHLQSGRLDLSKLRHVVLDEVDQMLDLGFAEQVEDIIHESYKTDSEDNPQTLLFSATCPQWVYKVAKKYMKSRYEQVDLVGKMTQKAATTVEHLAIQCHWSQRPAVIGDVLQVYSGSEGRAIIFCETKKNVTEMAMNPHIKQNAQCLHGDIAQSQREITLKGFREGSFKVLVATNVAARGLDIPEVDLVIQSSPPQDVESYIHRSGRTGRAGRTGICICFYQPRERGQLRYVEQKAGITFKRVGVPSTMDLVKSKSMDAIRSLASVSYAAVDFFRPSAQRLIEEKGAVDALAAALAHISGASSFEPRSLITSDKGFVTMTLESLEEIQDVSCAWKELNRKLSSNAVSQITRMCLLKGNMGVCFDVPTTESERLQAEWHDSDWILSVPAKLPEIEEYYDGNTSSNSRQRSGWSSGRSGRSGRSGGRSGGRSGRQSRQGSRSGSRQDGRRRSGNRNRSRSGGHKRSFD
Chain of UniProt P15336 (P15336 whole entry, one chain of several): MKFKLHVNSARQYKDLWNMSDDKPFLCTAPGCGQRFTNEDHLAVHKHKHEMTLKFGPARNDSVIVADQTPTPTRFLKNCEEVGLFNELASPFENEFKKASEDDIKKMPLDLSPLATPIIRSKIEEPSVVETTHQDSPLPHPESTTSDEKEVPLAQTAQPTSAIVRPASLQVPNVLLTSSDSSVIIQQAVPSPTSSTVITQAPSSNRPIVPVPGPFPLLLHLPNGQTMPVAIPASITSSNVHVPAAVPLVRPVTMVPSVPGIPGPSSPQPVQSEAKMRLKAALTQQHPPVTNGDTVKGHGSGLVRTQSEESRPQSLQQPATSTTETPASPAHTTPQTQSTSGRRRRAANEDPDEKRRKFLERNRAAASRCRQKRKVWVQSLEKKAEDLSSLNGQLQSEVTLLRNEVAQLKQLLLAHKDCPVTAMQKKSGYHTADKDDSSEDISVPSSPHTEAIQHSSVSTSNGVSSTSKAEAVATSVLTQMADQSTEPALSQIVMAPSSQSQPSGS
Chain of UniProt P08069 (P08069 whole entry, looked up, one chain of several): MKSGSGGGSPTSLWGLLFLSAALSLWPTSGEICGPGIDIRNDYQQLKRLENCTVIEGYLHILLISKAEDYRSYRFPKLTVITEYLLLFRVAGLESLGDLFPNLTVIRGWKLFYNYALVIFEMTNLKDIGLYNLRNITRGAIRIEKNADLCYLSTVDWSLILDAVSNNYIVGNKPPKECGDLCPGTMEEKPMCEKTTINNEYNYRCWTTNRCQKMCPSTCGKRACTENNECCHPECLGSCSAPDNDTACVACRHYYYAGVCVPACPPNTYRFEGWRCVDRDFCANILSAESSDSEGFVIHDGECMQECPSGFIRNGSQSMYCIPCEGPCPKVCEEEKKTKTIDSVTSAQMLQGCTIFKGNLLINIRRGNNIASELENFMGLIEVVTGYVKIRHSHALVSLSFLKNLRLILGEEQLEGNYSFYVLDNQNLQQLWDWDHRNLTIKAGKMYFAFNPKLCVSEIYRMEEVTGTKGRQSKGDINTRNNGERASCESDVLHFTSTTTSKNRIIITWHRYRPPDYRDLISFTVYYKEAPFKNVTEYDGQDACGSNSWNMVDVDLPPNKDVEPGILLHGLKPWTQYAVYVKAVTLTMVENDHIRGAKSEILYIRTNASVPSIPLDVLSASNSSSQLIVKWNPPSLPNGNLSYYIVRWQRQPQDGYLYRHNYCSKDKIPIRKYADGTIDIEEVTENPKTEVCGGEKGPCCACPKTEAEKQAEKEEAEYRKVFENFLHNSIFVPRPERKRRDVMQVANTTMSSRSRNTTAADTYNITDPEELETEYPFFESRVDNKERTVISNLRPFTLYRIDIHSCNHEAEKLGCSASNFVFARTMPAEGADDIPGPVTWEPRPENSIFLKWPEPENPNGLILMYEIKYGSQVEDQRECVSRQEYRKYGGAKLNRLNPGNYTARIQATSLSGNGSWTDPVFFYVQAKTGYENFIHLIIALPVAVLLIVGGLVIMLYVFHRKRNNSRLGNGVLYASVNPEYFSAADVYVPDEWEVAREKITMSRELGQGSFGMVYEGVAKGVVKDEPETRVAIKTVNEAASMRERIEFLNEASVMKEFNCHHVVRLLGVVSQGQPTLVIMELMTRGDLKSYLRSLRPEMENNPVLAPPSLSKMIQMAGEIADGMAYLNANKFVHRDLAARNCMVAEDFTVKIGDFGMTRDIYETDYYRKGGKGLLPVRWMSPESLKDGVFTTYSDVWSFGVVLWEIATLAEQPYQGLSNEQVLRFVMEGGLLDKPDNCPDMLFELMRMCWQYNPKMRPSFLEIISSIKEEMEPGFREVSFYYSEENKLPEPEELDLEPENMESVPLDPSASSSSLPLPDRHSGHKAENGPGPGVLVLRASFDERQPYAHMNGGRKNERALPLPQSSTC

In the case of C9J5X1|P08069 (UniProt P08069), the NP40-soluble protein abundance runs as follows: (concentration: 0.1mM) 1.04 ± 0.13; (concentration: 0.5mM) 1.04 ± 0.13; (concentration: 1mM) 1.15 ± 0.11; (concentration: 2mM) 0.987 ± 0.07; (concentration: 4mM) 1 ± 0.086; (concentration: 6mM) 1.05 ± 0.1. For the same target, the NP40-soluble protein abundance runs as follows: (concentration: 8mM) 1.07 ± 0.14; (concentration: 10mM) 1.04 ± 0.2.

Regarding “A0A087WT99|Q9H0W9|Q9H0W9-2|E9PPB5|E9PQS1 (UniProt Q9H0W9)”, the NP40-soluble protein abundance worked out at 0.993 ± 0.094 (concentration: 0.1mM); 0.942 ± 0.069 (concentration: 0.5mM); 0.925 ± 0.048 (concentration: 1mM); 0.899 ± 0.068 (concentration: 2mM); 0.872 ± 0.058 (concentration: 4mM); 0.897 ± 0.087 (concentration: 6mM). Further, the NP40-soluble protein abundance by setting is: (concentration: 8mM) 0.901 ± 0.11; (concentration: 10mM) 0.848 ± 0.053.

With G3V5T0|O43708 (UniProt O43708), the NP40-soluble protein abundance reads like this: (concentration: 0.1mM) 0.95 ± 0.046; (concentration: 0.5mM) 0.961 ± 0.087; (concentration: 1mM) 0.879 ± 0.058; (concentration: 2mM) 0.867 ± 0.063; (concentration: 4mM) 0.848 ± 0.068; (concentration: 6mM) 0.854 ± 0.076. Moreover, the NP40-soluble protein abundance reads like this: (concentration: 8mM) 0.819 ± 0.096; (concentration: 10mM) 0.815 ± 0.091.

“B8ZZU6|E9PBF9|P15336-5|P15336 (UniProt P15336)”: the NP40-soluble protein abundance worked out at 0.868 ± 0.086 (concentration: 0.1mM); 0.907 ± 0.044 (concentration: 0.5mM); 0.969 ± 0.14 (concentration: 1mM); 0.943 ± 0.078 (concentration: 2mM); 0.899 ± 0.011 (concentration: 4mM); 0.899 ± 0.045 (concentration: 6mM). Besides, the NP40-soluble protein abundance runs as follows: (concentration: 8mM) 0.906 ± 0.1; (concentration: 10mM) 0.955 ± 0.078.

As to “A0A0U1RRH6|O94880|O94880-2 (UniProt O94880)”, the NP40-soluble protein abundance (concentration: 0.1mM) came to 1.05 ± 0.095; the NP40-soluble protein abundance (concentration: 0.5mM) came to 1.07 ± 0.14; the NP40-soluble protein abundance (concentration: 1mM) is 1.15 ± 0.12; the NP40-soluble protein abundance (concentration: 2mM) stood at 1.16 ± 0.065; the NP40-soluble protein abundance (concentration: 4mM) came out at 1.34 ± 0.12; the NP40-soluble protein abundance (concentration: 6mM) was 1.46 ± 0.096. Moreover, the NP40-soluble protein abundance (concentration: 8mM) was 1.65 ± 0.25 and the NP40-soluble protein abundance (concentration: 10mM) amounted to 1.78 ± 0.25.

Take A0A087WVC1|Q9BQ39 (UniProt Q9BQ39): the NP40-soluble protein abundance (concentration: 0.1mM) was found to be 1.19 ± 0.051; the NP40-soluble protein abundance (concentration: 0.5mM) was 1.25 ± 0.055; the NP40-soluble protein abundance (concentration: 1mM) came out at 1.4 ± 0.089; the NP40-soluble protein abundance (concentration: 2mM) was 1.89 ± 0.23; the NP40-soluble protein abundance (concentration: 4mM) was 2.57 ± 0.26; the NP40-soluble protein abundance (concentration: 6mM) worked out at 3.29 ± 0.3. Also, the NP40-soluble protein abundance (concentration: 8mM) was 3.85 ± 0.56 and the NP40-soluble protein abundance (concentration: 10mM) stood at 4.45 ± 0.47.
